Results as given in PubChem BioAssay (EPA / NIEHS).
Results filed as inconclusive are left out. Activity calls are given as the source filed them. The calls were made as follows, unless noted: active = hit-call score of the fitted dose curve at least 0.9, where 1 is the maximum; inactive = score below 0.9.

Experiments:
[1] = ACEA_ER_80hr: ACEA Biosciences xCELLigence Real-Time Cell Analysis on Estrogen Receptor Agonism for Proliferation (AID 2282667; active = hit-call score of the fitted dose curve at least 0.9, where 1 is the maximum); details: T47D proliferation, impedance (xCELLigence), 80 h
Method in brief: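 Impedance readout (RT-CES) of T47D proliferation at 80 h post-dose; gain of signal vs DMSO baseline. Compounds: 8 conc, 1:4 serial, top 100 uM final, ≤0.5% DMSO; biological duplicate.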

[2] = ATG_CRE_CIS: Attagene CIS-FACTORIAL HepG2 Assay for human cAMP Responsive Element (CRE) binding protein 3 (AID 2282926); details: HepG2 CRE cis-reporter, Attagene multiplexed mRNA; actives raise or lower the signal
Method in brief: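 Readout: fluorescently labelled reporter transcripts resolved by capillary electrophoresis after RT-PCR, taken 24 h post-dosing in transfected HepG2. Endogenous transcription factor activity drives each cis-element reporter; gain or loss of signal fitted relative to DMSO control.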

[3] = target: CCAAT/enhancer-binding protein beta (Homo sapiens) (UniProt P17676); experiment: ATG_C_EBP_CIS: Attagene CIS-FACTORIAL HepG2 Assay for human CCAAT/Enhancer Binding Protein (C/EBP) beta (AID 2282927); details: HepG2 Attagene cis-factorial transcription factor reporter; actives raise or lower the signal
Method in brief: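 RT-PCR/capillary electrophoresis fluorescence of reporter mRNA, 24 h post-dose, in HepG2 cells carrying transfected cis-promoter reporter units. Bidirectional curve fitting against DMSO baseline captures gain or loss of signal.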

[4] = ATG_CMV_CIS: Attagene CIS-FACTORIAL HepG2 Assay for human CMV (Internal Marker) (AID 2282928); details: HepG2 CMV promoter reporter, transcription factor profiling; actives raise or lower the signal;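 also: endpoint acts as a background internal control marker rather than a target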
Method in brief: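 24 h chemical treatment, HepG2 with transient multi-reporter transfection; RNA → oligo(dT) RT → PCR → 6-FAM extension → HpaI digest → CE fluorescence. Bidirectional fit, DMSO negative control.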

[5] = ATG_AP_1_CIS: Attagene CIS-FACTORIAL HepG2 Assay for human Activator Protein 1 (AP-1) (AID 2282931); details: HepG2 Attagene cis-factorial AP-1 reporter mRNA; actives raise or lower the signal
Method in brief: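 Readout is reporter transcript level from endogenous transcription factor activity, quantified by RT-PCR with fluorescent primer extension and capillary electrophoresis. Transiently transfected HepG2 cells, 24 h exposure. Curves fitted both directions versus DMSO.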

[6] = ATG_AP_2_CIS: Attagene CIS-FACTORIAL HepG2 Assay for human Activator Protein 2 (AP-2) (AID 2282932); details: HepG2 AP-2 cis-reporter, Attagene transcription factor profiling; actives raise or lower the signal
Method in brief: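 Cells (HepG2) transfected with promoter-driven reporter constructs, treated 24 h. Total RNA reverse-transcribed, reporter cDNA PCR-amplified, FAM-labelled by primer extension, digested, resolved by capillary electrophoresis. Activity fitted both directions versus DMSO.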

[7] = ATG_BRE_CIS: Attagene CIS-FACTORIAL HepG2 Assay for human Bone Morphogenetic Protein (BMP) Response Element (BRE) (AID 2282933); details: HepG2 BMP response element reporter, Attagene transcription factor profiling; actives raise or lower the signal
Method in brief: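 Read-out: reporter mRNA induction quantified by RT-PCR and capillary electrophoresis after 24 h chemical exposure of transfected HepG2 cells. Endogenous factor activity on the BMP response element; gain or loss fitted against DMSO baseline.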

[8] = target: Retinoic acid receptor alpha (Homo sapiens) (UniProt P10276); experiment: ATG_DR5_RAR_CIS: Attagene CIS-FACTORIAL HepG2 Assay for human Retinoic Acid Receptor Alpha (RARE), DR5 submotif (AID 2282934); details: HepG2 Attagene cis-factorial RARE DR5 reporter, mRNA; actives raise or lower the signal;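 as to AC50: reporter responds to endogenous RAR alpha beta and gamma in HepG2 not RARA alone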
Method in brief: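 HepG2 cells transiently transfected with multiplexed reporter units under cis (DR5 RARE) promoters, so endogenous transcription factor activity is measured. After 24 h compound exposure, reporter mRNA is quantified by RT-PCR with fluorescent labelling and capillary electrophoresis; bidirectional fitting versus DMSO.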

[9] = target: Aryl hydrocarbon receptor (Homo sapiens) (UniProt P35869); experiment: ATG_Ahr_CIS: Attagene CIS-FACTORIAL HepG2 Assay for human Aryl Hydrocarbon Receptor (Ahr) (AID 2282930); details: HepG2 AhR cis-factorial reporter transcription; actives raise or lower the signal
Method in brief: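 HepG2 cells transiently transfected with cis-element-driven multiplexed reporter transcription units; endogenous transcription factor activity measured as reporter mRNA 24 h after dosing. RT-PCR, 6-FAM labelling, HpaI digestion, capillary electrophoresis; bidirectional fitting versus DMSO baseline.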

[10] = ATG_DR4_LXR_CIS: Attagene CIS-FACTORIAL HepG2 Assay for human Liver X Receptor (LXR), DR4 submotif (AID 2282929); details: HepG2 Attagene DR4 cis-reporter, mRNA transcription; actives raise or lower the signal
Method in brief: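 The endpoint is DR4-element-driven reporter transcripts after 24 h chemical exposure of transfected HepG2 cells. These were measured via RT-PCR and capillary electrophoresis, and gain or loss of signal was fitted relative to DMSO controls.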

Measured: AC50

Sequence of CCAAT/enhancer-binding protein beta (Homo sapiens) (P17676 whole entry, looked up): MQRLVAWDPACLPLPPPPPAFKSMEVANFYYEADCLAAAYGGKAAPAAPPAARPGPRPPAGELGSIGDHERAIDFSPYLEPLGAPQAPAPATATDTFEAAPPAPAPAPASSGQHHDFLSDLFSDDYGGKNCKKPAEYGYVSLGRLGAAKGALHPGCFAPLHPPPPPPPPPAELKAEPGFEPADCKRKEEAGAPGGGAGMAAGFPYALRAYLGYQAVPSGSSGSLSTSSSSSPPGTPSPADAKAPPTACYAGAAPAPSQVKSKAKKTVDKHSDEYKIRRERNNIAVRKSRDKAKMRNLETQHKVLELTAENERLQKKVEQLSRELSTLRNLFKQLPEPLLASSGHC
Sequence of Retinoic acid receptor alpha (Homo sapiens) (P10276 whole entry, looked up): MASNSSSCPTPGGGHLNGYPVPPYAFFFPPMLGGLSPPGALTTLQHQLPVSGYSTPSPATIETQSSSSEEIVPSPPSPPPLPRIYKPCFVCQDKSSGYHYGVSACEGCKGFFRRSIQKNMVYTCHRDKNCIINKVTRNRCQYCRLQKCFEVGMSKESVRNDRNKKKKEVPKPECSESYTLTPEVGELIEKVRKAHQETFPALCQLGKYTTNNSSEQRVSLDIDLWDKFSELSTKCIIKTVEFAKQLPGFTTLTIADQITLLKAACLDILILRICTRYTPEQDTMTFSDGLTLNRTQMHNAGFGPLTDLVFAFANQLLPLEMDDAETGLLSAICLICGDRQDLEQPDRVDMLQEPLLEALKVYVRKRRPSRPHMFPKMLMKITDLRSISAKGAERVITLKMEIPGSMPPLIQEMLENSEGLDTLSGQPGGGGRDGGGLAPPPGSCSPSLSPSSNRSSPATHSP
Sequence of Aryl hydrocarbon receptor (Homo sapiens) (P35869 whole entry, looked up): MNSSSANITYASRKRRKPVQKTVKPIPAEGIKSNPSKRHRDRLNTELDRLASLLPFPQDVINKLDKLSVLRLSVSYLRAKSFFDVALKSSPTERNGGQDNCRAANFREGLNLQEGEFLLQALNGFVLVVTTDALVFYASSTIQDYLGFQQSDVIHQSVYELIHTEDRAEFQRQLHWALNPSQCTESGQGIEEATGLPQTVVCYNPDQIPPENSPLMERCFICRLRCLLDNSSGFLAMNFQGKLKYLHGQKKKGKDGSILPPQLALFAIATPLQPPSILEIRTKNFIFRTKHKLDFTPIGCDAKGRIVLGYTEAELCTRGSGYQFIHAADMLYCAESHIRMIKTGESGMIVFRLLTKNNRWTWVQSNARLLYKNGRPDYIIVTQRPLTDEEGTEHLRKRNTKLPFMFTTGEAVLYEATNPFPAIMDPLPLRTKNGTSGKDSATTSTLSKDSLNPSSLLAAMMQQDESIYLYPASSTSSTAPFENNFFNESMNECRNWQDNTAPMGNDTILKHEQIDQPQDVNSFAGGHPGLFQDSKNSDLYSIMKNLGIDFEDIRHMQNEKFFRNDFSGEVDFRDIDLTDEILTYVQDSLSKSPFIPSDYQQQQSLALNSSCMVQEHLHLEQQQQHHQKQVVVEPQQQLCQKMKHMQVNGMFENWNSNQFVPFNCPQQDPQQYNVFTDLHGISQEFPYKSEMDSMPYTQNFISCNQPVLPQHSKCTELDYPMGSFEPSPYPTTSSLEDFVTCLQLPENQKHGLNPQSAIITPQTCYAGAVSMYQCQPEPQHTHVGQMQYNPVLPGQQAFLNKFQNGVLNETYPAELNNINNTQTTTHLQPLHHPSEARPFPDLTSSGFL

CC1=CC(C)C(C=O)CC1 (centres undefined)
inactive: [1] | [2] | [3] | [4] | [5] | [6] | [7] | [8]

CC(C)OC(=O)c1ccccc1
inactive: [1] | [2] | [3] | [4] | [9] | [5] | [6] | [8]

CC(=O)CCC1=C(C)CCCC1(C)C
inactive: [1] | [2] | [3] | [4] | [9] | [5] | [6] | [8]

CCN1CCCC1=O
inactive: [1] | [2] | [3] | [10] | [9] | [5] | [6] | [7] | [8]

CC1OC(=O)C(C)OC1=O (centres undefined)
inactive: [2] | [3] | [10] | [9] | [5] | [6] | [7] | [8]
active: [1] 0.169 µM

CCOC(=O)C1=NOC(c2ccccc2)(c2ccccc2)C1
inactive: [1] | [2] | [3] | [10] | [9] | [5] | [6] | [7] | [8]

CCCCC/C=C\C/C=C\CCCCCCCC(=O)O
active: [10] 76.9 µM | [9] 100 µM | [5] 153 µM
inactive: [1] | [2] | [3] | [6] | [7] | [8]

C=CC(=O)O[C@H]1C[C@@H]2CC[C@@]1(C)C2(C)C
inactive: [1] | [3] | [10] | [9] | [7]
active: [2] 180 µM | [5] 75.3 µM | [6] 100 µM | [8] 177 µM

CCCCc1ccc(Cl)cc1
inactive: [1] | [2] | [3] | [10] | [9] | [5] | [8]

Oc1ccc(-c2ccccc2)c(Cl)c1
inactive: [3] | [10] | [9] | [6] | [8]
active: [1] 10.5 µM | [2] 33.4 µM | [5] 60.2 µM | [7] 33.4 µM

CC(CC(C)C)=NO
inactive: [2] | [3] | [4] | [10] | [9] | [5] | [6] | [7] | [8]

CC(=O)CCC=C(C)C
inactive: [1] | [2] | [3] | [10] | [9] | [5] | [7] | [8]

Cc1ccc(S(=O)(=O)N=C=O)cc1
inactive: [1] | [2] | [3] | [10] | [9] | [5] | [6] | [7] | [8]

C=CC(C)(CCC=C(C)C)OC(=O)C=Cc1ccccc1 (centres undefined)
inactive: [1] | [2] | [3] | [9] | [6] | [8]
active: [10] 27.1 µM | [5] 100 µM

CCCCOCCOCCOC(C)=O
inactive: [1] | [2] | [3] | [10] | [9] | [5] | [6] | [7] | [8]

C=CC(=O)NCOCCCC
inactive: [1] | [2] | [3] | [4] | [5] | [7] | [8]

CC(C)c1cccc(C(C)C)c1N
inactive: [1] | [2] | [3] | [10] | [9] | [5] | [7] | [8]

CCc1cccc(CC)c1
inactive: [1] | [2] | [3] | [10] | [5] | [6] | [7] | [8]

CC1(C)C(=O)N(CO)C(=O)N1CO
inactive: [1] | [2] | [3] | [10] | [9] | [5] | [6] | [7] | [8]

COc1ccc(-c2coc3cc(O)cc(O)c3c2=O)cc1
active: [1] 0.673 µM | [9] 27 µM | [5] 64 µM | [7] 67.2 µM
inactive: [2] | [3] | [10] | [6] | [8]

CC(C)c1cc(C(C)C)cc(C(C)C)c1
inactive: [1] | [2] | [9] | [7]
active: [3] 182 µM | [10] 25.9 µM | [5] 125 µM | [6] 180 µM | [8] 59.5 µM

CCOB(OCC)OCC
inactive: [1] | [2] | [3] | [10] | [9] | [5] | [7] | [8]

CCC(C)(O)CCCC(C)C (centres undefined)
inactive: [1] | [2] | [3] | [10] | [5] | [7] | [8]

CCC(=O)C1CC(C(C)C)CC=C1C (centres undefined)
inactive: [1] | [2] | [3] | [10] | [9] | [5] | [6] | [7] | [8]

CCCCC(=O)O
inactive: [1] | [2] | [3] | [10] | [9] | [5] | [6] | [7] | [8]

CCCC=C(C=O)CC
inactive: [1] | [2] | [3] | [10] | [5] | [6] | [7] | [8]
